Drawing on PubChem BioAssay (NCI), this text covers growth for 40 compounds.

About 83,000 compounds went through this panel and 20% of them were active in at least one assay; those are over-represented in the sample as a whole.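 96-well plates, one dose, 48 hours. Percent growth reported; active if below 10.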 Values without a mark were called inactive. The source made the active and inactive calls.

The assay relates to COLO 205 colon. Briefly: NCI-60 one-dose screen, 48 h (100 = growth as untreated, 0 = no growth, -100 = all killed). The note with it: 10 µM. As to the method:
Cells are grown in 96 well plates and exposed to the test compound for 48 hours. Compounds are tested at a single concentration, which is 10^-5 M for most compounds. The reported endpoint is percent growth (GI% or GIPRCNT), where numbers from 0 - 100% represent growth inhibition, and numbers from -100% - 0 represent cell death. For example, a value of 40 represents 60% growth inhibition. A value of 0 means no net growth occurred over the course of the experiment. A value of -40 indicates 40% of cells at the beginning of the experiment died by the end of the experiment. A value of -100 means all cells are dead at the end of the experiment.
NCI-60 Human Tumor Cell Lines Screen was performed using the standard one-dose NCI protocol, which is described in more detail at https://dtp.cancer.gov/discovery_development/nci-60/default.htm.
Compounds with GIPRCNT values below 10 were considered active. Activity score was based on GIPRCNT using the following formula: […]
Score is 0 for GIPRCNT values of 100 or above, 50 for GIPRCNT values of 0, and 100 for GIPRCNT values of -100.
For the compound `Oc1ccc(N=Nc2ccc(Br)cc2)c(O)c1`, the growth is 129%.
For `Nc1nc(N)c(N=Nc2ccc(C(=O)O)cc2)c(N)n1`, the growth is 117%.
With `C[N+](C)=c1ccc2nc3c(cc(Nc4ccccc4)c4ccccc43)oc-2c1`, the growth is 22.6%.
With `Cc1cc(/C=C/c2ccc3cc(N(C)C)ccc3[n+]2C)c(C)n1-c1ccccc1`, the growth is -79.5% (active).
`COc1ccc(-c2cc3c(nn2)-c2ccccc2C3=O)cc1`: the growth was 42.3%.
In the case of `CC1=CC(=O)c2ccccc2C1=O`, the growth is 108%.
As for `COC(=O)c1ccc(C(C)C)cc1`, the growth is 98%.
On to `O=C(/C=C/C(=O)c1ccccc1)c1ccccc1`, for which the growth is 70.1%.
As for `CCOC(=O)C(O)C(O)C(=O)OCC` (stereo not given), the figure is 106%; as for `COc1cccc(Sc2ccc([N+](=O)[O-])c3no[n+]([O-])c23)c1`, -42.2% (active); as for `C/C(=N/NC(N)=O)c1ccco1`, 105%.
With `O=C1C=C(O)C(=O)C=C1O`, the growth is 94.1%.
Consider `CCC(C)(C)C1CCC(O)CC1` (stereo not given), for which the growth is 110%.
In the case of `O=c1cc(-c2ccccc2)oc2c1ccc1ccccc12`, the growth is 85.8%.
In the case of `O=[N+]([O-])c1ccc(N=Nc2ccc(O)c3ccccc23)cc1`, the growth was 88.5%.
On to `C/C(=N\NC(=O)c1ccccc1N)c1ccccc1O`, for which the growth is 9.89% (active).
As to `COc1cc2cc(c1Cl)N(C)C(=O)C[C@H](OC(=O)[C@H](C)N(C)C(C)=O)[C@]1(C)O[C@H]1[C@H](C)[C@@H]1C[C@@](O)(NC(=O)O1)[C@H](OC)C=C/C=C(\C)C2`, the growth was -51.3% (active).
The result for `COc1ccc(C)cc1OC` reads 113%.
Consider `CCCC(=O)Nc1ccc2c(c1)CN1C(=O)c3ccccc3C1=N2`, for which the growth is 109%.
In the case of `CC(=O)OC(C(=O)O)c1ccccc1` (stereo not given), the growth is 118%.
As to `C#Cc1cccc(NC(=O)c2ccc(Cl)cc2Cl)c1`, the growth was 128%.
For `Cc1ccc(CCCC(=O)O)c(C)c1`, the growth was 102%.
Consider `O=P(O)(O)OCC(O)CO` (stereo not given), for which the growth was 110%.
As for `CC(C)COC(=O)COC(=O)OCCOCCOC(=O)OCC(=O)OCC(C)C`, the figure is 117%; as for `CC(C)=NNc1ccc([N+](=O)[O-])cc1[N+](=O)[O-]`, 84.9%.
The result for `O=C(O)CCCCNC(=O)c1ccccc1` reads 108%.
Consider `O=C(/C(=N/O)c1ccccc1)c1ccccc1`, for which the growth is 115%.
In the case of `CCN(CC)CCNc1ccc(CO)c2sc3ccccc3c(=O)c12`, the growth was 11.9%.
On to `O=C(NN=C1CCCCC1)C(=O)NN=C1CCCCC1`, for which the growth was 106%.
As for `C=CC(=O)OCCCCCCCC`, the growth is 107%.
Take `COc1cccc(O)c1O`: the growth was 108%.
The result for `CCOC(=O)c1[nH]c(C)c(C(C)=O)c1C` reads 115%; that for `CCOC(=O)c1cc(/C=C/c2ccc(Cl)cc2Cl)on1`, 57.4%; that for `C=CC(O)CCC` (stereo not given), 119%.
As for `N#CC1(Nc2ccc3c4c(cccc24)CC3)CCCCC1`, the growth is 94.7%.
As for `c1csc(-c2cc(-c3cc(-c4cccs4)[nH]n3)n[nH]2)c1`, the figure is 114%; as for `O=[N+]([O-])c1ccc(S(=O)(=O)NN=C2CCCCC2)cc1`, 102%; as for `COc1ccc2c(c1)CCc1c-2n[nH]c1-c1[nH]nc2c1CCc1cc(OC)ccc1-2`, 67.8%.
For `CCOC(=O)c1cc2cccc(OC)c2oc1=O`, the growth is 123%.
On to `CC(=O)c1c[nH]c2ccccc12`, for which the growth is 119%.
